Source: PubChem BioAssay
Shown are actives, neighbours in structure and some others; about 2.4% of the full set was active somewhere.
EP2 mod = EP2 receptor modulators, cAMP readout, primary screen, cell-based, HTRF cAMP, PGE2 stimulation | Prostaglandin E2 receptor EP2 subtype (Homo sapiens), P43116 | EP2-expressing cells, cAMP HTRF FRET, PGE2 co-stimulation | induction, % at 25 µM | 260,000 compounds, 0.83% hits;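 active = compounds whose cAMP rise, as percent of the full-agonist control response, exceeds 60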;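 note: rat C6 glioma line stably carrying human EP2 under a CMV promoter; the protocol text gives 20 µM as final concentration; 100% = response of wells given 1 µM PGE2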
S1P4 ag = S1P4 receptor agonists, primary screen, cell-based; activation, % at 4.98 µM; 220,000 compounds, 0.35% hits; AID 1509, 2009; S1P4-expressing cell line, agonist reporter assay; Sphingosine 1-phosphate receptor 4 (Homo sapiens), O95977; in the data active = activation above about 11%;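 note: 0% = DMSO vehicle and 100% = reference agonist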
Target sequence (O95977 whole entry, looked up): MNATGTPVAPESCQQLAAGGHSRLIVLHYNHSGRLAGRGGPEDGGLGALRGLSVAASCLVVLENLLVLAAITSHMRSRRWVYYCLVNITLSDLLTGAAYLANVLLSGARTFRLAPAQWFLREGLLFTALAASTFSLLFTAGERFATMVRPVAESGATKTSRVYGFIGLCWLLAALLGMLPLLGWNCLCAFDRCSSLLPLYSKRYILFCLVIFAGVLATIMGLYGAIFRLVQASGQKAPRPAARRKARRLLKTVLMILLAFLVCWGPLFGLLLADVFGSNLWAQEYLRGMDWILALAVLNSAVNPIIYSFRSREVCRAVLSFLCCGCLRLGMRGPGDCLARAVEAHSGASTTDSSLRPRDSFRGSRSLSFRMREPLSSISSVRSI
S1P4 antagonist = S1P4 receptor antagonists, primary screen, cell-based. 220,000 compounds, 0.26% hits. S1P4-expressing cells, antagonist mode, reporter read-out. AID 1510, 2009. inhibition, % at 4.98 µM. Sphingosine 1-phosphate receptor 4 (Homo sapiens), O95977; in the data active = inhibition above about 29%;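 note: 0% = wells stimulated with agonist and 100% = vehicle wells without agonist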
Insulin prom inh = inhibitors of insulin promoter-driven GFP, primary screen, imaging, TRM-6 cells (human fetal islet line), eGFP reporter, cell count; reporter expression induced with tamoxifen; inhibition, % at 2 µM; 130,000 compounds, 0.9% hits; AID 1273, 2008;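 active = inhibition above the mean plus 3 SD, with well images judged a real hit on visual review, cut at about 60% in these data, passing the limit was not always enough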
S1P3 antag = S1P3 receptor antagonists, primary screen, cell-based | CHO S1P3 NFAT-BLA reporter, FRET fluorescence, antagonist mode | AID 485, 2006 | Sphingosine 1-phosphate receptor 3 (Homo sapiens), Q99500 | inhibition, % at 4.98 µM | 170,000 compounds, 0.27% hits;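 active = inhibition above the plate cutoff, the mean inhibition of test wells on that plate plus 3 SD, cut at about 28% in these data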;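 note: cells challenged with S1P at its EC80 of 0.8 µM; blue over green emission ratio from cleaved BLA substrate after 4 h stimulation; 0% = S1P-stimulated wells and 100% = unstimulated DMSO-only wells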
PGE2 EP2 inh = human EP2 receptor antagonists, primary screen, TR-FRET cAMP, C6 glioma cells; AID 1422, 2008; 260,000 compounds, 0.52% hits; C6 glioma cells expressing human EP2; cells stimulated with saturating PGE2; Prostaglandin E2 receptor EP2 subtype (Homo sapiens), P43116; inhibition, % at 25 µM;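 active = percent inhibition above 40 after rounding to a whole number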;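 note: rat C6 glioma host cells with rolipram phosphodiesterase inhibitor present; the protocol text gives 20 µM as final concentration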
The depositor's hits bear a star; x = no result shown; ! = not confirmed by another sample.

SMILES | EP2 mod | S1P4 ag | S1P4 antagonist | Insulin prom inh | S1P3 antag | PGE2 EP2 inh
CC1(C)CC(=O)C(C(c2cccc(O)c2O)C2C(=O)CC(C)(C)CC2=O)C(=O)C1 | 24 | x | x | x | x | 41*
Cn1c(=O)c2[nH]c(CCCCc3nc4ccccc4[nH]3)nc2n(C)c1=O | -1 | x | x | x | x | 41*
CCc1ccc2[nH]c(=O)c(C(c3nnnn3Cc3ccccc3)N3CCCc4ccccc43)cc2c1 (stereo unspecified) | 66* | x | x | x | x | 15
O=c1[nH]c2cc3c(cc2cc1CN(Cc1ccco1)S(=O)(=O)c1ccccc1Cl)OCCO3 | -17 | x | x | x | x | 10
O=C(CSc1nnc(-c2ccco2)n1-c1ccccc1)NCc1ccco1 | 19 | -1 | 10 | 81* | x | 5
O=S1(=O)CCN(Cc2ccc(F)cc2)CC1 | -5 | 0 | -10 | x | -2 | 8
Nc1nc(SCc2ccc([N+](=O)[O-])cc2)c2ncn([C@@H]3O[C@H](CO)[C@H](O)C3O)c2n1 (stereo partly specified) | -14 | x | x | x | x | 12
CC(C)c1ccc(C2C(C#N)=C(N)C(C#N)(C#N)C3=CCN(C)CC32)cc1 (stereo unspecified) | 8 | x | x | x | x | 10
Cc1onc(-c2ccccc2Cl)c1C(=O)Nc1sc2c(c1C(N)=O)CCC(C)C2 (stereo unspecified) | 62* | 0 | -12 | 45 | x | x
COCCCNc1nc(=S)[nH]c2cc(OC)c(OC)cc12 | 5 | 0 | -13 | x | 15 | 15
CN(c1cccc(Cl)c1)S(=O)(=O)c1cccc(C(=O)Nc2nc3ccccc3[nH]2)c1 | -14 | -1 | 11 | x | 14 | 11
Cn1c(SCc2ccccc2)nnc1-c1cccs1 | -31 | 1 | -23 | 3 | -17 | 11
O=C(c1ccco1)N(Cc1ccco1)c1nc(-c2ccccc2)cs1 | 78* | x | x | x | x | 10
COc1cccc(NC(=O)CSc2nnnn2-c2ccc(F)cc2)c1 | -116 | x | x | x | x | 9
Cc1ccc2c(c1)C(O)CC1(CCN(CC(O)c3c[nH]c4cc(C)ccc34)CC1)O2 (stereo unspecified) | -97 | x | x | x | x | 9
O=C(Nc1ccc2nn(-c3ccccc3)nc2c1)c1ccco1 | -69 | 0 | -14 | -77 | x | 41*!
COc1cc(C(=O)NCC(c2ccco2)N(C)C)cc(OC)c1OC (stereo unspecified) | 5 | 0 | -4 | x | 6 | 5
Cc1nc2c3cc(F)ccc3n(Cc3ccc(F)cc3)c2s1 | 44 | 2 | -20 | 77* | 8 | 8
CS(=O)(=O)N1CCC(C(=O)NCc2ccccn2)CC1 | 12 | x | x | x | x | 5
Cc1cc(OCc2ccccc2)ccc1/C(O)=C1/C(=O)C(=O)N(Cc2cccnc2)C1c1ccncc1 (stereo unspecified) | 64* | -1 | 13 | x | 5 | 18
O=C(c1ccc(F)cc1)c1ccc2c(c1)OCCCO2 | -12 | x | x | x | x | 4
COc1cccc2[nH]c3c(N4CCc5ccccc5C4)ncnc3c12 | -12 | 2 | -6 | x | 11 | 11
CCC(CC)C(=O)OCC(=O)Nc1cc(OC)c([N+](=O)[O-])cc1C | 7 | 0 | -8 | 64* | 6 | 1
Cc1ccc(N(Cc2ccc([N+](=O)[O-])cc2)C(=O)c2ccco2)cc1C | 63* | 1 | -10 | x | -3 | 5
CSc1ccccc1N=Cc1nc(-c2ccccc2)oc1O | 61* | 0 | -15 | 0 | 15 | 9
SMILES | EP2 mod | S1P4 ag | S1P4 antagonist | Insulin prom inh | S1P3 antag | PGE2 EP2 inh
CCOC(=O)N1CCN(C(=O)CCSCCc2ccncc2)CC1 | -1 | -1 | -14 | 79* | 4 | 20
COc1ccc(OC)c(C2C(C(C)=O)=C(O)C(=O)N2CC#N)c1 (stereo unspecified) | 11 | x | x | x | x | 8
COc1ccc(CNC(=O)CSc2nc(C(C)(C)C)nc3ccccc23)cc1 | 20 | x | x | x | x | 11
Fc1ccccc1CN(CCCn1ccnc1)Cc1ccnn1C1CCCCO1 (stereo unspecified) | 14 | x | x | x | x | 7
COC(=O)NCC(c1cccnc1)N1CCN(c2ccccc2F)CC1 (stereo unspecified) | -8 | 1 | -10 | 29 | 102* | 6
CCC(C)n1nnc2c(=O)oc3ccccc3c21 (stereo unspecified) | -17 | 2 | -7 | 26 | x | 9
CNc1nc2c(C)cccn2c(=O)c1C=NCc1ccccc1 | 61* | -1 | 7 | -42 | x | x
CCN1CCN(C(=O)c2c(NC(=O)c3ccccc3)sc(C)c2C)CC1 | -24 | x | x | x | x | 21
Cc1cc(C)nc(N(C#N)S(=O)(=O)c2ccccc2)n1 | 12 | 0 | -2 | 82* | -12 | 10
N#Cc1c(-c2ccc3c(c2)OCO3)cc(-c2ccccc2)nc1N | 66* | x | x | x | x | 15
CCOC(=O)C1CCN(C(=O)CN(c2ccc(C)c(Cl)c2)S(C)(=O)=O)CC1 | -17 | x | x | x | x | 7
Cc1cccc(Oc2ccccc2NC(=O)c2cnccn2)c1 | 61* | 2 | 21 | -43 | x | 13
CCN(CC)c1nc(C)nc2c1sc(=S)n2C | 58 | -1 | -3 | x | -5 | 8
CC(=O)c1ccc(NC(=S)N(CCCN(C)C)Cc2ccccc2)cc1 | -10 | -1 | 6 | x | -6 | 128*
CC1CCCN(c2nc3c(c(=O)[nH]2)CCN(Cc2ccc(O)cc2)C3)C1 (stereo unspecified) | -30 | x | x | x | x | 6
CC(C)NCC(O)c1ccc(NS(C)(=O)=O)cc1 (stereo unspecified) | 15 | 0 | 8 | x | -6 | 14
CCOC(=O)CSc1nnc2c3c4c(sc3nc(CC)n12)CCCC4 | -11 | x | x | x | x | 5
O=C(CCCl)NCC1COc2ccccc2O1 (stereo unspecified) | -18 | x | x | x | x | 10
CCOP(=O)(OCC)c1nc(Cc2ccccc2)oc1NCc1ccccc1 | 3 | -1 | -7 | x | 3 | 19
CCN(c1cccc2ccccc12)S(=O)(=O)c1ccc(Cl)nc1 | 65* | 1 | 6 | x | 2 | 3
O=C(Cn1cnc([N+](=O)[O-])n1)NCc1ccccc1 | 2 | 1 | -11 | x | x | x
COc1ccc(C2CCN(CC(=O)Nc3nccs3)CC2)cc1 | -42 | x | x | x | x | 6
Cc1nn2c(C(F)(F)F)cc(-c3ccc(Cl)cc3)nc2c1C(=O)N1CCOCC1 | -3 | 0 | 0 | 79* | 12 | 8
Cc1sc(/C=C2\C(=O)ON=C2c2ccccc2)cc1Br | 35 | 2 | 3 | 43 | -7 | 7
Cc1ccn(C(=O)c2ccc(NC(=O)C3CC3)cc2)n1 | -26 | 0 | 9 | x | -9 | 4
